# Screening results: PubChem BioAssay, several laboratories
# Compounds with a hit are over-represented: about 2.3% of the library has one in this group of screens.
# iPSC survival up: enhancers of human iPSC single-cell survival; hiPSC single-cell survival, ATPlite luminescence; 100% = ROCK inhibitor wells, 0% = DMSO; survival enhancement, % at 20 µM; 0.044% of 360,000 active; in the data active means survival enhancement above about 18%;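 further: cells exposed to compounds for 16 hours before the ATP read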
# TWEAK Fn14 block: TWEAK-Fn14 signaling inhibition | AID 1159606 | 2% of 360,000 active | TWEAK-stimulated Fn14 reporter cells, luciferase luminescence, 8 h | inhibition, % at 10 µM; in the data active means inhibition above about 50%
# CF NFkB inh: cystic fibrosis NF-kB activation inhibition; KKLEB NF-kB-GFP reporter, PAF-induced, GFP fluorescence overnight; inhibition, % at 5 µM; 0.86% of 360,000 active;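 active means at least 50% inhibition at 5 µM, scaled per plate between neutral and stimulator controls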;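 further: PAF is a Pseudomonas aeruginosa culture filtrate used as stimulus; plate controls were PAF-stimulated DMSO wells for no effect and unstimulated DMSO wells for full effect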
# LGR2 inh: blocks bursicon-induced cAMP signaling via Drosophila LGR2; HEK293 LGR2, CRE-luciferase, bursicon-stimulated, 4 h; inhibition, % at 9.99 µM; 0.35% of 380,000 active; AID 720647;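 active means drop in luminescence signal, shown as inhibition above about 50% in the replicate tests, limit read from the data, passing the limit was not always enough; inconclusive means probably only some replicates passing the limit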;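 further: agonist challenge used bursicon conditioned medium at about half maximal strength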
# HIF-2a block: HIF-2a inhibition; 786-0 RCC cells HIF-2a reporter, luciferase luminescence, overnight; 0.72% of 360,000 active; inhibition, % at 18.8 µM; AID 624352;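 active means inhibition of the luminescence signal of 40% or more relative to plate controls, in a single-dose primary screen at 18.75 µM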
# KKLEB cytotox: counter-screen for CF NF-kB inhibitors: cytotoxicity; KKLEB CF airway cells viability, ATPlite luminescence, overnight; hits give low values; cells stimulated with P. aeruginosa culture filtrate; activity change (cytotoxicity), % at 5 µM; 0.36% of 360,000 active;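 active means corrected activity change at or below -50% at 5 µM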
# Active calls of the source: *; u = inconclusive; x = no result shown.
SMILES,iPSC survival up,TWEAK Fn14 block,CF NFkB inh,LGR2 inh,HIF-2a block,KKLEB cytotox
Cc1cnc(NC(=O)c2nn(C)cc2[N+](=O)[O-])s1,-1,-10,16,30,-24,-3
C[C@H]1CCCCO[C@H](CN(C)Cc2ccc(Cl)c(Cl)c2)[C@@H](C)CN([C@@H](C)CO)C(=O)c2cc(NC(=O)CCC(F)(F)F)ccc2O1,x,x,x,22,x,x
CCCCCNC(=O)Cn1c(=O)c2c(ncn2CC(C)C)n(Cc2ccccc2)c1=O,0,50*,1,1,12,7
Cc1ccc(C(=O)NCCSC(C)(C)C)cc1,-2,52*,10,3,-53,2
CCOC(=O)c1[nH]c2ccccc2c1NC(=O)NC(C)C,0,6,-5,12,10,0
O=C(CN(c1ccccc1F)S(=O)(=O)c1ccccc1)Nc1ccc2c(c1)OCCO2,0,75*,6,-7,-19,-9
O=C1C(Cl)=C(Nc2ccccc2)C(=O)c2ccccc21,0,44,93*,-9,97*,-83*
CCC(=O)N1CC2(C1)[C@H](c1ccccc1)[C@H](CO)N2C(=O)c1cccnc1,x,x,x,0,x,x
O=C1CSC(=S)N1c1cccc(O)c1,-1,76*,43,16,48*,-18
Clc1ccccc1OCCn1nnc2ccccc21,0,95*,-9,-29,-255,-12
O=C(C#Cc1ccccc1)Nc1cccc(F)c1,-1,70*,58*,-81,-131,-57*
COc1ccc(N=CC2=C(O)c3ccccc3C2=O)cc1,-5,98*,-10,x,7,-51*
C[C@H]1CN([C@@H](C)CO)C(=O)c2cccc(NC(=O)Nc3ccc(C(F)(F)F)cc3)c2O[C@@H]1CN(C)Cc1ccc(Cl)c(Cl)c1,2,18,68*,15,-36,-48
CC(=O)Nc1cc2nn(-c3ccccc3)nc2cc1Cl,-2,28,-17,x,-179,-2
Cc1nc(SCC(=O)N2c3ccccc3NC(=O)CC2C)c2c(C)c(C)sc2n1 (configuration not stated),0,1,4,16,23,-11
CCCC(NCC(O)COc1ccc(-c2ccccc2)cc1)c1ccccc1 (configuration not stated),0,-9,11,75*,-15,-16
Cc1ccc(NC(=O)CNc2ccc(Cl)c(Cl)c2)cc1S(=O)(=O)N(C)C,1,91*,-6,-2,-24,-17
COc1ccccc1OCC(=O)/C=C1/N(C)c2ccccc2C1(C)C,-1,17,-8,30,10,-5
COc1ccccc1NC1=C(N2CCCCC2)C(=O)c2ccccc2C1=O,-4,67*,0,x,-18,-6
CN(C)CCCN(C(=O)c1ccc(S(=O)(=O)N(C)C)cc1)c1nc2cc3c(cc2s1)OCO3,-2,-11,-28,0,-16,-16
C[C@@H]1CN([C@@H](C)CO)C(=O)c2cc(NC(=O)c3ccccc3)ccc2O[C@@H](C)CCCCO[C@H]1CN(C)Cc1ccc2c(c1)OCO2,x,x,x,5,x,x
Cc1ccc(N=C2NC(=O)CS2)c(C)c1,1,101*,-10,x,13,-5
Cc1oc(-c2cccc3ccccc23)nc1CN1CCN(c2ncnc3ccccc23)CC1,2,69*,28,34,16,-29
CC1CCCN(c2sc(S(C)(=O)=O)nc2S(=O)(=O)c2ccc(Cl)cc2)C1 (configuration not stated),0,51*,39,24,16,-17
CNS(=O)(=O)c1cccc(C(=O)OCc2cc(=O)oc3c(C)c(O)ccc23)c1,0,34,35,10,15,5
COc1cc(/C=C2\SC(=Nc3ccccc3)NC2=O)cc(Cl)c1O,0,34,24,-25,-14,-16
C[C@@H]1CN([C@@H](C)CO)C(=O)Cc2cc(NC(=O)Cc3cn(C)c4ccccc34)ccc2O[C@@H]1CN(C)C,x,x,x,11,x,x
COc1ccc(NC(=O)N[C@@H]2CC[C@H](CCn3cc(-c4ccc(OC)cc4)nn3)O[C@H]2CO)cc1,x,x,x,3,x,x
